# Results as given in PubChem BioAssay (NCATS).
# Results filed as inconclusive are left out. Unmarked numbers belong to inactive results. The call rests on the fitted dose curve; in most records, active means well fitted cell-killing curve with a large enough effect; inconclusive means small, poorly fitted or top-dose-only effect; inactive means flat fitted curve, though single readings scatter.
# Assay: Cell Viability - LYMP2-009 (AID 968);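 further: cells exposed to compound for 24 h at 37 °C; 0% = DMSO alone and the full-kill end = tetraoctylammonium bromide at 92 µM; nearly all actives have a fitted effect of over 55% in size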
# Conditions: LYMP2-009 lymphoblastoid cell viability; series mostly up to 92.2 µM; activity change, negative = viability loss: at the top concentration
# From the text: NIH Chemical Genomics Center [NCGC]
# NIH Molecular Libraries Screening Centers Network [MLSCN]
# National Institutes of Environmental Health Sciences [NIEHS]
# National Toxicology Program [NTP]
# We have developed a 1536-well cell-based assay for quantitative high throughput screening (qHTS) against a number of cell lines to determine in vitro cytotoxicity of small molecules. This particular assay uses a human lymphoblastoid cell line (LYMP2-009) purchased from Coriell Institute for Medical Research.
# NCGC Assay Protocol Summary:
# The CellTiter-Glo luminescent cell viability assay (Promega) is a homogeneous method to measure the number of viable cells in culture. The end point readout of this assay is based on quantitation of intracellular ATP, an indicator of metabolic activity, using the luciferase reaction. Luciferase catalyzes the oxidation of beetle Luciferin to oxyluciferin and light in the presence of ATP. The luminescent signal is proportional to amount of ATP present.
# Using the CellTiter-Glo luminescent cell viability assay, the amount of cellular ATP was measured in the lymphoblastoid cell line with complete culture medium following compound treatment for 24 hours. The assay was performed in opaque white Kalypsys 1536-well plates. In the screen, tetraoctylammonium bromide was used as positive control. Library compounds were measured for their ability to cause acute toxicity in the cell line, as reflected by a decrease in intracellular ATP levels, in a concentration-dependent manner. […] AC50 values were determined from concentration-response data modeled with the standard Hill equation.
# qHTS protocol for CellTiter Glo lymphoblastoid cellular assay
# [Step] [Parameter] [Value] [Description]
# 1. Reagent; 5 uL; 2500 lymphoblastoid cells/well
# 2. Time; 5 hr; 37 C incubation
# 4. Controls; 23 nL; Tetraoctylammonium bromide 6.4pM to 92 uM
# 5. Time; 24 hr; 37 C incubation
# 6. Reagent; 5 uL; CellTiter Glo reagent
# 7. Time; 30 min; Room Temperature
# 8. Detection; Luminescence; Viewlux plate reader
# Keywords: cell viability, cytotoxicity, lymphoblastoid cell line, luminescence, NTPHTS, NTPHTS_NCGC, NIEHS, DSSTox, MLSMR, MLSCN, NIH Roadmap, qHTS, NCGC
row,SMILES,"activity change, negative = viability loss"
1,c1ccc2c(c1)-c1cccc3cccc-2c13,1.83%
2,Oc1c(Cl)c(Cl)c(Cl)c(Cl)c1Cl,-20%
3,c1ccc(Nc2ccc3ccccc3c2)cc1,-8.82%
4,O=Cc1ccccc1,-10.2%
5,Cc1ccccc1O,-8.99%
6,CCOc1cc(C=O)ccc1O,-3.47%
7,COC1=CC(=O)OC(CCc2ccc3c(c2)OCO3)C1 (configuration not stated),-25.4%
8,CC(=O)/C=C/c1ccccc1,-8.38%
9,CC(C)COC(=O)c1ccccc1C(=O)OCC(C)C,-6.79%
10,COC(=O)c1ccccc1C(=O)OC,1.8%
11,CCOC(=O)c1ccccc1N,-8.15%
12,Oc1ccccc1Cl,-4.69%
